# Experimental data published in ChEMBL document CHEMBL4513216, “Probing the Open Global Health Chemical Diversity Library for Multistage-Active Starting Points for Next-Generation Antimalarials” (ACS Infect Dis, 2020).
# In all, about 68,000 compounds went through this assay and about 2,700 (4%) showed an effect of 50% or more. What follows is part of a selection rich in strong results, with near analogues and random picks from the rest.
# System: Plasmodium berghei
# Assay: Screen against P. berghei liver stage (PbLuc), transformed with Luciferase, at 2uM
# Type: functional, HepG2
# Conditions: tested at 2 uM
row,Structure (SMILES),INHIBITION [%]
1,Cc1nc(NCc2noc(C3CCCO3)n2)c2ccsc2n1 (configuration not stated),59.01
2,CCOc1ccc(N(CC(=O)c2ccccc2)C2=NCCCCC2)cc1,20.74
3,OC(CNc1ccc(Cl)cn1)CN1CCOCC1 (configuration not stated),12.58
4,CC(C)c1nc2c(n1C)CCN(CCS(=O)(=O)c1ccccc1)C2,18.35
5,COc1cccc(C2CC(=O)Nc3c2c(=O)n(C)c2ncnn32)c1 (configuration not stated),15.49
6,O=C(O)c1c(-c2cncnc2)ncc2c1CCN(Cc1cccnc1)C2,11.98
7,COc1ccccc1CC(=O)N1CCN(Cc2ccco2)C[C@@H]1C,4.19
8,O=C(O)c1cnc(N2CCC(c3nccn3CC3CC3)CC2)c(Cl)c1,60.39
9,O=C1CCN(C(=O)C2(c3ccc(F)cc3)CCCCC2)CCN1,-41.64
10,c1cnnc(N2CCCC2CNCc2cscn2)c1 (configuration not stated),4.19
11,CSc1ccc(C)c(C(=O)N2CCCC(n3cncn3)C2)c1 (configuration not stated),-1.88
12,O=c1[nH]nc2c(S(=O)(=O)N3CCCCC3)cccn12,6.33
13,CCC[C@H]1CN(S(=O)(=O)c2ccccc2)C[C@@H]1N,24.12
14,CC(C)CN1CCC2(Cc3ccccc3NC2=O)C1 (configuration not stated),-1.69
15,Cn1cnc2c1CCN(Cc1ccc(C(=O)N3CCCC3)cc1)C2,51.21
16,Cn1cnnc1C1CCCN(c2nc3ccccc3o2)C1 (configuration not stated),44.25
17,COc1ccc(CNC(=O)NC2CCC(O)CC2)c(C(F)(F)F)c1 (configuration not stated),24.83
18,COC(=O)c1ccc(C2SC(C)=Nc3c2c(=O)[nH]n3C2CCCC2)cc1 (configuration not stated),-3.18
19,COc1cc(C(=O)N(Cc2cnn(C)c2)C(C)C)ccc1OC(C)C,-31.57
20,O=c1[nH]c(NC2CCCC2)nc2nccc(-c3ccsc3)c12,-18.11
21,CC(C)N(CCNC(=O)c1ccc(S(=O)(=O)NC2CC2)cc1)C(C)C,58.12
22,COc1cc(C)nc(N2CCN(C(=O)CCc3ccsc3)CC2)n1,1.77
23,Cn1cnc2c1CCN(Cc1cccc(C(=O)N3CCCCC3)c1)C2,5.91

row,Structure (SMILES),INHIBITION [%]
1,COCCN1CCN(Cc2cnc(C)nc2)CC1,17.8
2,CC(=O)N1CCC(NC(=O)c2cc(Cl)ccc2-n2cnnn2)CC1,53.19
3,c1csc(-c2noc(C3CNC3)n2)c1,5.98
4,CCNC(c1ccc(C)cc1)c1cccnc1 (configuration not stated),-41.21
5,COCC(NC(=O)c1cnn(C)c1)c1cccc(C(F)(F)F)c1 (configuration not stated),31.38
6,O=C1CC[C@H]2CN(Cc3cccnc3)CC[C@H]2N1CCc1c[nH]cn1,50.94
7,COC(CNC(=O)c1ccc(NC(C)=O)cc1)c1cccc(Cl)c1 (configuration not stated),-8.34
8,c1ccc(-c2nccc(N3CCc4c(ncn4C4CC4)C3)n2)cc1,24.51
9,NC(=O)C1CN(C(=O)NCC2(c3ccc(F)cc3)CCC2)CCO1 (configuration not stated),-14.79
10,CCC(CNC(=O)NCc1cc[nH]n1)N1CCCC1 (configuration not stated),76.6
11,CC(C)c1cc(N[C@@H](CO)C(N)=O)n2nccc2n1,50.42
12,Cn1c(N)nnc1SCc1cc(Br)ccc1Cl,55.36
13,CC(C)(C)c1nccc(C2(c3ccccc3Cl)CCNCC2)n1,2.06
14,COc1ccc(C2CCCCCN2Cc2nnc(C)o2)cc1 (configuration not stated),52.83
15,Nc1c(N2CCOCC2)ncnc1N1CCOCC1,-18.65
16,CC(C)CNC(=O)c1c(-n2cnnn2)sc2c1CCCC2,15.93
17,Cc1cc(C)n(CC2CCCN2C(=O)c2c[nH]c3ncccc23)n1 (configuration not stated),-1.56
18,CCOC(=O)c1ccc(NC(=O)c2c(O)nc3c(c2O)CCCC3)cc1,-23.02
19,CCOc1ccccc1OC1CCN(C(=O)c2cnsn2)CC1,14.06
20,Cc1nc(NC(=O)c2nn(-c3ccc(F)cc3C)cc2O)n[nH]1,2.82
21,c1cncc(-c2ccc3c(c2)C2(CC3)CCN(c3nncs3)CC2)c1,12.3
22,Cc1nc(CC(=O)N2CCCC2Cn2cccn2)cs1 (configuration not stated),34.53
23,COc1cc(OCC(=O)NCCc2ccccc2)cc(OC)c1OC,28.85

row,Structure (SMILES),INHIBITION [%]
1,Cn1nc(COc2cncnc2)c2c1CCN(Cc1ccco1)C2,8.36
2,CCn1c(C)nnc1SCCNC(=O)c1cnc(C(C)(C)C)nc1O,3.86
3,CCc1c(C)nn(CC(=O)NC(C)c2n[nH]c(C)n2)c1C (configuration not stated),40.15
4,CCc1n[nH]c(C2CN(C(=O)c3cc4c(s3)CCCC4)CCO2)n1 (configuration not stated),20.28
5,O=C(CCc1nc2cc(Br)cnc2[nH]1)NCc1cccnc1,10.22
6,Cc1cc(C(=O)N2CCN(c3nc4c(C)cccc4s3)CC2)no1,7.72
7,Cn1cnc2c1CCN(CCCOc1ccc(S(C)(=O)=O)cc1)C2,72.05
8,CC1N(C)C(=O)COC12CCN(C(=O)CCc1ccccc1)CC2 (configuration not stated),65.38
9,CC1(C)CN(C(=O)c2ccc3nncn3c2)CCS1,-17.04
10,COCCOCC(=O)Nc1ccc(F)cc1C,52.74
11,Fc1ccccc1Cn1c(C2CCNCC2)cc2cccnc21,-23.54
12,Cc1nn(C)c(C)c1C1SCC(=O)Nc2c1c(O)nn2C(C)C (configuration not stated),4.89
13,Cc1cnn(C2CCCN(C(=O)c3ccc4c(c3)CCC4)C2)c1 (configuration not stated),56.02
14,Cc1ncc(S(C)(=O)=O)c(N2CCCCCC2)n1,2.97
15,CCNc1cc2c(nn1)CCN(C(=O)c1ccc3c(c1)OCO3)C2,-17.37
16,CCC(Nc1nnnn1-c1ccccc1)C(=O)Nc1nc(C)cs1 (configuration not stated),-13.81
17,O=C(Nc1cnn(COc2ccc(F)cc2Cl)c1)C1CC1,25.24
18,Cc1cc(NS(=O)(=O)CC2CCCCO2)ccc1F (configuration not stated),-40.47
19,Cn1c(-c2ccccc2Cl)nc2cc(C(=O)NCC3(C)COC3)cnc21,21.24
20,CCCS(=O)(=O)NC(C)C(=O)NCc1ccc(N2CCN(C)CC2)nc1 (configuration not stated),-34.5
21,CCn1ccnc1CN1CCN(CC(=O)NC(C2CC2)C2CC2)CC1,29.19
